Rows were chosen to be rich in hits. Some 1.6% of all compounds tested hit in one or more screens of this group.
KCNQ2 block: rat KCNQ2 potassium channel inhibitors, primary screen, cell-based, CHO-K1, FluxOR thallium flux, B-score; Potassium voltage-gated channel subfamily KQT member 2 (Rattus norvegicus), O88943; 20 min; stronger effect = lower value; B-score at 10 µM; 310,000 compounds, 1.1% hits; AID 2156, 2009;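 active = fluorescence ratio B-score at most minus 3 library SDs, with starting brightness B-score within 2 library SDs, cut at about -5.5 in these data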
KCNQ2 pot: potentiators of rat KCNQ2 potassium channel; Potassium voltage-gated channel subfamily KQT member 2 (Rattus norvegicus), O88943; CHO-K1 KCNQ2, FluxOR thallium flux fluorescence; stronger effect = higher value; B-score at 10 µM; 310,000 compounds, 0.54% hits; AID 2239, 2010;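 active = fluorescence ratio B-score at least 3 SD of library B-scores, with initial fluorescence B-score within 3 of them, cut at about 5.3 in these data; same plate scores as AID 2156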;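 also: B-score of peak minus minimum over baseline fluorescence ratio after K+ and Tl+ stimulus; positive B-score means potentiation of KCNQ2 with more thallium influx and brighter signal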
Kir21 confirm: mouse Kir2.1 channel blockers, retest, confirmation, cell-based, FluxOR thallium flux, duplicate; shares compounds with KCNQ2 pot; Kir2.1-expressing cells, FluxOR thallium flux fluorescence; stronger effect = lower value; AID 2032, 2009; 2,300 compounds, 41% hits; Tl flux remaining, % of negative control (stronger effect = lower value), % at 10 µM;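 active = Primary-screen hit whose thallium flux fell at least 3 control SD below untreated wells in both duplicates, with normal baseline fluorescence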;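 also: 0% = blank wells without stimulus and 100% = stimulated no-compound controls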
HEK293 ctr: parental HEK293 activity in Kir2.1 inhibitor counter-screen | shares compounds with KCNQ2 pot | parental HEK293 cells, FluxOR thallium flux fluorescence; 0% = unstimulated blank wells | FluxOR signal as % of negative control (100 = no effect), % at 10 µM | 2,300 compounds, 19% hits;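 active = dye signal at least 3 control SD above or below untreated wells in both duplicates, raw fluorescence within 3, either direction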;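 also: percent is based on the flux ratio of peak minus minimum fluorescence over baseline F0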
CHO-K1 Tl ctr: nonspecific thallium flux increase in parental CHO-K1, confirmation, counter-screen for KCNQ2 potentiator project, cell-based, FluxOR thallium flux, duplicate | parental CHO-K1 cells, FluxOR thallium flux fluorescence; zero = vehicle mean+3SD, 100% = vehicle-minus-blank window | activity increase over 3SD of controls, % at 10 µM | shares compounds with KCNQ2 pot | 1,200 compounds, 43% hits | AID 2282, 2010;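 active = signal rise of at least 3 SD above the untreated control mean, in both duplicate wells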;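 also: counter screen of KCNQ2 potentiator hits so any rise reflects channel-independent effects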
KCNQ1 sel pot: human KCNQ1 channel potentiation off-target, confirmation, selectivity assay for KCNQ2 potentiator project, cell-based, CHO, FluxOR thallium flux; shares compounds with KCNQ2 pot; CHO KCNQ1 stable, FluxOR thallium flux fluorescence; beyond 3SD, as % of vehicle-control signal; activation over 3SD threshold, % at 10 µM; 1,200 compounds, 28% hits; AID 2283, 2010;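 active = fluorescence ratio rise of at least 3 SD of vehicle wells above their mean, in both replicate wells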;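 also: 0% = vehicle mean plus 3 SD and 100% = vehicle minus unstimulated blank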
Target sequence (P51787 whole entry, looked up): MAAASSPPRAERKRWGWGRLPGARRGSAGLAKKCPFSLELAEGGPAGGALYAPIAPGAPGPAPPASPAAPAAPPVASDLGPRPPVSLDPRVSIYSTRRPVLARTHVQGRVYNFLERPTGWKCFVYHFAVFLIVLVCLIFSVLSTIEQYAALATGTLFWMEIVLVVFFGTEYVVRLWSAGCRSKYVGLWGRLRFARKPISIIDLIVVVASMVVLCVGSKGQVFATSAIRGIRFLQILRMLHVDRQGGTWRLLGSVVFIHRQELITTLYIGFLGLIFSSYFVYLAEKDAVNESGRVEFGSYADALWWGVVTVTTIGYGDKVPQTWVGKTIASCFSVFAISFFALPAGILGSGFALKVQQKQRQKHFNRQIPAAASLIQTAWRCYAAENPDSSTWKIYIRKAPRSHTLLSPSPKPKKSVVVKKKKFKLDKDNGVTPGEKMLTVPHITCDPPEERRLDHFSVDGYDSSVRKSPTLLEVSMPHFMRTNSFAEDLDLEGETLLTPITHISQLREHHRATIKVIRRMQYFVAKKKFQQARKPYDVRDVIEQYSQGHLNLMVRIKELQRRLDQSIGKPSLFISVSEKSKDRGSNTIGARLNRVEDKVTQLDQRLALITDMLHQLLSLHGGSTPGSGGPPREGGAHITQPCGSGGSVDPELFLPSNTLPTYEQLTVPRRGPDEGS
KCNQ2 pot confirm: rat KCNQ2 channel potentiators, confirmation, cell-based, CHO, FluxOR thallium flux, duplicate. CHO-KCNQ2 cells, FluxOR thallium flux fluorescence. potentiation, less the hit threshold, % at 10 µM. 1,200 compounds, 68% hits. shares compounds with KCNQ2 pot;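 active = fluorescence ratio rising 3 SD or more over the vehicle control mean in both replicates, plus primary screen hit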;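 also: peak minus minimum thallium fluorescence divided by baseline after K/Tl stimulus; 0% = vehicle mean plus 3 SD and 100% = vehicle minus unstimulated blank difference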
Kir21 spec: mouse Kir2.1 channel activation off-target, confirmation, selectivity assay for KCNQ2 potentiator project, cell-based, HEK293, FluxOR thallium flux. shares compounds with KCNQ2 pot. HEK293 Kir2.1, FluxOR thallium flux fluorescence. activity over 3SD threshold, % at 10 µM. 1,200 compounds, 2% hits. AID 2345, 2010;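 active = fluorescence ratio rise of at least 3 SD above the vehicle-control mean, seen in both replicates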;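 also: 0% = vehicle mean plus 3 SD and 100% = vehicle minus no-stimulus blank window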
KCNQ2 W236L pot: potentiators of retigabine-insensitive KCNQ2 W236L, mechanism study for KCNQ2 potentiator project, cell-based, rat KCNQ2 W236L, CHO, automated patch clamp; current increase over 3SD of negative controls (%), stronger effect = higher value, % at 25 µM; shares compounds with KCNQ2 pot; automated patch clamp current; AID 2558, 2010; 940 compounds, 10% hits;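 active = current increase at least 3 SD of the untreated controls above them in both duplicate recordings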
An asterisk follows results filed as active; i = inactive; · = no result given.

SMILES	KCNQ2 block	KCNQ2 pot	Kir21 confirm	HEK293 ctr	others
O=C(NNC(=O)c1ccccc1OCc1ccc(F)cc1)c1ccncc1	i	6.11*	i	i	CHO-K1 Tl ctr=23.3*;KCNQ1 sel pot=-8.6;KCNQ2 pot confirm=-22.8;Kir21 spec=-32.8
CCCOc1ccc(C2c3c(oc4ccccc4c3=O)C(=O)N2CCCN2CCOCC2)cc1 (configuration not stated)	i	·	·	·
CCOC(=O)c1c(-c2cccs2)csc1NC(=O)CC(C)C	i	·	·	·
CC(CNc1nc2ccc(Cl)cc2n2cnnc12)c1ccccc1 (configuration not stated)	i	1.19	·	·
CCCCCN(C(=O)CCC(=O)OCC(=O)c1cccc(OC)c1)c1c(N)n(CCCC)c(=O)[nH]c1=O	i	·	·	·
COc1cc(OC)c(OC)cc1CNc1cc(C)ccc1OC	i	·	53.5%*	i
O=C(CC1CCCC1)N1CCCC(Nc2ccc(F)cc2)C1 (configuration not stated)	i	1.53	·	·
CCCCCCCCCCOC(=O)Cn1c(COc2ccccc2OC)[n+](C)c2ccccc21	i	·	i	i
COC(=O)Nc1c(-c2ccccc2)nc2ccc(Cl)cn12	i	·	·	·
CC(C)CCNC(=O)c1onc(CSc2nc3ccccc3[nH]2)c1C(=O)NCCC(C)C	i	·	·	·
COc1cc(NC(=O)c2ccno2)cc(C(=O)Nc2cccc(C(F)(F)F)c2)c1	i	·	·	·
N/C(=N\OC(=O)Nc1ccccc1)c1cccc(C(F)(F)F)c1	i	10.5*	i	i	CHO-K1 Tl ctr=-13.8;KCNQ1 sel pot=9.0*;KCNQ2 pot confirm=23.1*;Kir21 spec=-27.7;KCNQ2 W236L pot=i
O=C(CCC1CCCCC1)NCc1cccs1	i	7.39*	i	i	CHO-K1 Tl ctr=54.1*;KCNQ1 sel pot=-11.7;KCNQ2 pot confirm=14.8*;Kir21 spec=-22.0;KCNQ2 W236L pot=i
S=c1nc(-c2csc3c2CCCC3)[nH][nH]1	i	·	·	·
COc1ccccc1CNCC(O)(c1ccc(Cl)cc1)c1ccc(Cl)cc1	i	·	·	·
O=C(Nc1ccc(Cl)cc1F)C1CC1c1ccccc1 (configuration not stated)	i	7.21*	i	i	CHO-K1 Tl ctr=-12.3;KCNQ1 sel pot=28.2*;KCNQ2 pot confirm=18.7*;Kir21 spec=-31.4;KCNQ2 W236L pot=i
COC(=O)CSc1[nH]c2ccc(Br)cc2c1[N+](=O)[O-]	i	6.46*	i	i	CHO-K1 Tl ctr=-22.3;KCNQ1 sel pot=-12.9;KCNQ2 pot confirm=-24.1;Kir21 spec=-22.9
CCCCCCCn1c(=N)n(CC(=O)c2ccco2)c2ccccc21	i	1.19	55.5%*	i
Clc1ccc(-c2csc3ncnc(Cl)c23)cc1	i	0.92	·	·
CCOC(=O)N1CCC(c2cc(=O)n3[nH]cc(C(=O)OC)c3n2)CC1	i	·	·	·
NC(=O)c1ccc(/C=N/O)nc1	i	·	·	·
Cc1ccc2c(C(=O)CN3CCC(C(N)=O)CC3)c(C)[nH]c2c1	i	·	·	·
CCCOC1CCCN(C(=O)c2cc(Cl)c(Cl)cc2C(=O)O)C1 (configuration not stated)	i	8.55*	i	i	CHO-K1 Tl ctr=-11.0;KCNQ1 sel pot=-17.7;KCNQ2 pot confirm=-7.7;Kir21 spec=-33.9
S=c1[nH]cnc2scc(-c3ccc(Cl)cc3)c12	i	9.61*	i	142.5%*	CHO-K1 Tl ctr=-5.0;KCNQ1 sel pot=-4.3;KCNQ2 pot confirm=13.5*;Kir21 spec=-31.4;KCNQ2 W236L pot=i
COc1ccc(C(=O)N2CCc3[nH]nc(-c4ccccc4)c3C2)cc1	i	·	·	·
SMILES	KCNQ2 block	KCNQ2 pot	Kir21 confirm	HEK293 ctr	others
Cc1csc(NC(=O)c2cc3c(s2)CCCCC3)n1	i	1.28	·	·
COc1ccc(N=C2C(=O)N3c4c(cccc42)C(C)=CC3(C)C)cc1	i	1.16	·	·
CN1CCN(c2cc(-c3ccccc3)nc3cc(-c4ccc(F)cc4)nn23)CC1	i	·	·	·
Cc1cc(NCCOCCO)n2ncc(-c3ccc(Cl)cc3)c2n1	i	6.16*	i	i	CHO-K1 Tl ctr=2.2*;KCNQ1 sel pot=-11.4;KCNQ2 pot confirm=4.4*;Kir21 spec=-44.2;KCNQ2 W236L pot=i
CN(C)C(=O)CSc1nnc(Cc2ccc([N+](=O)[O-])cc2)o1	i	0.45	·	·
CCN(CC(=O)Nc1c(F)cccc1F)C(=O)/C=C/c1ccc2c(c1)OCO2	i	·	·	·
Cc1ccc(NC(=O)C2CC2c2ccccc2)c([N+](=O)[O-])c1 (configuration not stated)	i	10.9*	i	i	CHO-K1 Tl ctr=-15.0;KCNQ1 sel pot=-9.5;KCNQ2 pot confirm=7.1*;Kir21 spec=-37.6;KCNQ2 W236L pot=40.5%*
COc1ccc(NC(=O)CCC(=O)Nc2nnc(CC(C)C)s2)cc1Cl	i	0.66	·	·
COc1ccc(CN2C(=O)CNC2=S)cc1	i	·	·	·
CC(=O)Nc1ccc(/C(C)=N/Nc2nc(N3CCOCC3)nc(N3CCOCC3)n2)cc1	i	·	·	·
COc1ccccc1-c1nc(=S)c(C(C)=O)c(C)[nH]1	i	0.12	·	·
CCN(CC)S(=O)(=O)c1ccc(N2CCOCC2)c(NC(=O)c2ccccc2)c1	i	·	·	·
O=C(Nc1ccc2c(c1)CCCN2C(=O)c1ccccc1)c1ccccc1	i	·	·	·
Cc1ccc(C2CC2C(=O)NNC(=S)Nc2cccc(C)c2)cc1 (configuration not stated)	i	9.2*	i	i	CHO-K1 Tl ctr=-4.1;KCNQ1 sel pot=-12.2;KCNQ2 pot confirm=64.4*;Kir21 spec=-54.5;KCNQ2 W236L pot=i
Cc1ccc(C2Cc3cc(O)c(O)cc3CN2)cc1 (configuration not stated)	i	·	28.5%*	62.0%*
CCOC(=O)c1c(N)sc(C(=O)OC)c1C	i	0.93	·	·
O=[N+]([O-])CC(=Nc1ccc(F)cc1)N/N=C\c1oc(O)c2ccccc12	i	·	·	·
Cc1ccccc1CC1(CO)CCCN(C(=O)c2cc(Cl)ccc2F)C1 (configuration not stated)	i	0.43	·	·

Screening results deposited in PubChem BioAssay by Johns Hopkins Ion Channel Center.
